# From PubChem
# aSyn 5UTR act – Activators via SNCA 5'UTR binding, MLPCN. alpha-synuclein 5'UTR reporter, activators screen. activity score, % (tested at 7.5 µM), hits read low. actives 7.1% (n = 300,000); in the data active means activity score below about -60%
# The depositor's hits bear a star. These entries were drawn from the full list.
SMILES,aSyn 5UTR act
O=C(Nc1ccc(CN2CCCCC2)cc1)c1cccc(Br)c1,-72*
Cc1cc(Nc2ccccc2)n2nc(C)c(-c3ccccc3)c2n1,-64*
CCCOc1ccc(N2C(=O)CC(SCCN)C2=O)cc1 (centres undefined),-71*
CCC(=O)N(c1ccc(C(=O)O)cc1)c1nc(-c2ccc(OC)cc2)c(C)s1,-185*
N#Cc1cccc(NC(=O)CSc2nnc(-c3n[nH]c4ccccc34)o2)c1,-277*
CC1=[N+](CC(=O)c2ccccc2)CCn2cccc21,-110*
CC(C)C(=O)Nc1cccc(NC(=S)NC(=O)c2ccc(Cl)cc2)c1,-120*
O=C(Nc1ccc2[nH]ccc2c1)c1cccs1,-105*
Nc1ccc(Oc2cccc(Oc3ccc(N)cc3)c2)cc1,87
COc1cccc(C(=O)NNC(=O)c2ccccc2)c1,-113*
CC(=O)Nc1ccc(/C=C/c2noc(-c3ccccc3O)n2)cc1,-163*
CC(C)N1CCc2c(sc(NC(=O)c3ccc(S(=O)(=O)N4CCc5ccccc54)cc3)c2C(N)=O)C1,-103*
COc1cc(C2CC(c3cccs3)=NN2C(=O)CCl)ccc1OC(F)F (centres undefined),107
COc1ccc(NC(=S)Nc2ccc3nccnc3c2)cc1,-227*
Cn1c(SCCOc2ccc(F)cc2)nnc1-c1ccncc1,-62*
Cc1cc(C)c(OCC(=O)Nc2cc(C(=O)O)cc(C(=O)O)c2)cc1C,-129*
CCc1c(C)nc2cc(-c3ccccc3)[nH]n2c1=O,-110*
Cc1nc(NC(=O)c2ccc(Br)s2)sc1C(=O)N(C)C,-122*
COc1ccc(C(=O)/C=C/c2ccccc2C(F)(F)F)cc1,-68*
C/C(=N\NC(=O)c1ccc(Br)cc1)c1ccccc1,-158*
c1ccc(N=Nc2ccc3cccccc2-3)cc1,-259*
C#CCSc1nnc(-c2ccc(O)cc2)o1,-138*
COc1cc(OC)c2c(=O)cc(-c3ccccc3)oc2c1,-102*
CCOc1ccc(OCc2ccc(C(=O)Nc3cccnc3)o2)cc1,-81*
Cn1c(/C=C/c2ccc(Br)cc2)c([N+](=O)[O-])c(=O)n(C)c1=O,-199*
SMILES,aSyn 5UTR act
O=C(COc1ccc2ccccc2c1Br)Nc1ccncc1,-84*
COc1ccc(Cc2nc(-c3ccncc3)no2)cc1,-79*
CCC1S/C(=N/C(=O)NC2CCCCC2)NC1=O (centres undefined),-86*
O=C(NCC1CCOCC1)c1ccc2nc(Cc3cccc(Cl)c3)oc2c1,-79*
O=C1c2ccccc2C(=O)C1c1ccccn1,-105*
Cc1ccccc1OCC(=O)Nc1ccc2c(c1)OCCO2,-180*
CC(Nc1ccc2c(c1)OCCO2)C(=O)N1CCc2ccccc21 (centres undefined),-65*
COCCCNC(=S)N/N=C/c1ccc(N(C)C)cc1,-112*
Cc1ccc(C(c2cc(Cl)c3cccnc3c2O)N2CCN(C)CC2)cc1 (centres undefined),66
CC(=O)c1ccc(NC(=O)c2cc3nc4c(c(C(F)(F)F)n3n2)CCCC4)cc1,-75*
CCc1ccccc1NC(=O)c1ccc([N+](=O)[O-])s1,-68*
Cc1ccc(N2C(=O)Nc3cc(Cl)c(Cl)cc3N2O)cc1Cl,-99*
COc1ccc(/C=C(/C(=O)c2cccs2)N2C=CC=CC2=C(C#N)C#N)cc1,-102*
CC(C)(C)OC(=O)N/N=C/c1c[nH]c2ccccc12,-140*
Cc1nc(-c2ccc(Cl)cc2)sc1C(=O)O,-101*
Cn1c(CNc2ccccc2)nc2ccccc21,-113*
CC(=O)Nc1ccc(C#Cc2ccc(NC(C)=O)cc2)cc1,74
COc1ccccc1NC(=O)Nc1nc2ccc(S(N)(=O)=O)cc2s1,-183*
COc1cccc(/C=N/NC(=O)c2ccoc2C)c1O,-71*
COc1ccc2oc(=O)c(-c3nnc(N)s3)cc2c1,-97*
Nc1ccc2c(c1)COc1ccccc1O2,-133*
O=C(CNC(=O)c1ccc(Cl)cc1)c1ccccc1,-100*
Cc1ccc(Nc2ccc(S(=O)(=O)N3CCOCC3)cc2[N+](=O)[O-])c(C)c1,-62*
Cc1ccc(-n2ncc3c(SCc4cccc(C)c4)ncnc32)cc1,-90*
NNc1nc2ccccc2c(=O)n1Cc1ccccc1,-133*
SMILES,aSyn 5UTR act
COc1ccc(OCC(=O)Nc2cccc(-c3nc4ccccc4[nH]3)c2)cc1,-159*
CC(C)c1ccc(-c2nc3ccccc3s2)cc1,98
COc1ccc(C(=O)Nc2cccc3ccccc23)cc1,-138*
CCCC(=O)Nc1ccc(C#Cc2ccccc2)cc1,-68*
CCCCOc1ccc(Br)cc1/C(C)=N/NC1=NCCN1,121
CC(=O)Nc1ccccc1OCC(=O)c1ccc2c(c1)OCO2,-99*
CCn1c(=N)n(CC(=O)c2cccc([N+](=O)[O-])c2)c2ccccc21,-83*
CCOC(=O)/C(C#N)=C/c1ccc(-c2ccsc2C(=O)OC)o1,-117*
CCCOc1cccc(C(=O)Nc2ccc(Br)cc2F)c1,-161*
CCOC(=O)c1cnc2cc(-c3ccc(Cl)cc3)nn2c1N,-87*
COc1ccccc1-c1ccc(=O)n(CC(=O)NCc2cccs2)n1,-73*
O=C(Nc1ccc(Cl)c(Cl)c1)C1=Cc2ccccc2OC1,-202*
Cc1oc2ccc(O)cc2c1C(=O)c1ccc(Br)cc1,-62*
O=C(N/N=C/C1CCCCC1)c1ccccn1,-116*
N/C(=N\OC(=O)c1cc([N+](=O)[O-])ccc1Cl)c1ccccn1,-82*
O=C(O)c1ccc(N/N=C/c2c[nH]c3ccccc23)cc1,79
Cc1ccc(-c2csc(N/N=C/c3ccco3)n2)cc1,-232*
COc1ccccc1C(CCNCc1ccc(N(C)C)cc1)c1ccc(OC(C)C)cc1 (centres undefined),135
CCOC(=O)C(C(=O)OCC)C1OC(=O)c2cc3c(cc21)C(=O)OC3C(C(=O)OCC)C(=O)OCC (centres undefined),-77*
O=C(Nc1ccc2c(c1)OCCO2)C(=O)NC1CC1,-74*
COc1cc(OC)cc(C(=O)Nc2ccc(C(=O)c3ccncc3)cc2)c1,-72*
O=c1cnnc(N/N=C/c2ccccn2)[nH]1,75
CC(C)c1ccc(NC(=S)NN2CCOCC2)cc1,-135*
O=C(CCCN1C(=O)/C(=C/c2ccccc2Cl)SC1=S)NNC(=O)c1ccccc1,62
Cc1ccc(C2=NCN(c3ccc(C(=O)O)cc3)C(=S)N2)cc1,-117*
SMILES,aSyn 5UTR act
COc1cc2sc3ccc(-c4ccc(N(C)C)nc4)cc3c(=O)c2cc1OC,-141*
COc1ccc(NC(=O)c2ccccc2O)c(OC)c1,-205*
CN(C)/C=N/C(=S)Nc1ccc(Cl)c(Cl)c1,-66*
CC(C)c1ccc(/C=C(\c2nc3ccccc3[nH]2)S(=O)(=O)c2ccccc2)cc1,-81*
Cc1ccc(-c2cc(-c3ccc(F)cc3)nc(N)c2C#N)o1,63
Cc1ccc2nc(-c3ccc(NC(=S)NC(=O)CC(C)C)cc3)sc2c1,-178*
Cc1ccc(C(=O)Nc2ccc3c(c2)OCO3)cc1Cl,-123*
NNc1nc2c(-c3ccc(Cl)cc3)nnn2c2ccccc12,-92*
COc1ccc(C(=O)NC(=O)Nc2cc(C)ccn2)cc1,72
COc1ccc(/C=N/NC(=O)c2cccnc2)cc1COc1ccc([N+](=O)[O-])c(C)c1,98
